We go through 20 compounds from the supplement of paper PMC10732440.

SMILES strings stand for the structures. ± gives the standard deviation of the averaged measurements.

The test has as its system Caenorhabditis elegans N2 infected with Nematocida parisii ERTm1. Put plainly: progeny production relative to DMSO uninfected control; higher = more progeny despite microsporidia infection (inhibition of infection with low host toxicity). The conditions noted are these: infection time 6 days; 100 µM. In a few lines:
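Bleach-synchronised wild-type C. elegans L1 larvae (100 per well) were placed in 96-well plates with K-medium, E. coli OP50 and 15,000 N. parisii spores/μL, with compound pinned to 100 μM or 40 μM in 1% DMSO. Plates were shaken at 21°C for 6 days; worms were then Rose Bengal-stained, flatbed-scanned and counted with WorMachine, each compound and dose tested three times. Progeny production is given as a percentage of the spore-free vehicle control, averaged across replicates.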
`CN(C(=O)C1(c2ccc(Cl)cc2)CCC1)c1ccccc1`: the progeny production was 14.9 ± 2.4%.

`COC1CC2CCC(C)C(O)(O2)C(=O)C(=O)N2CCCCC2C(=O)OC(C(C)CC2CCC(OCCO)C(OC)C2)CC(=O)C(C)/C=C(\C)C(O)C(OC)C(=O)C(C)CC(C)/C=C/C=C/C=C/1C` (stereo not given): the progeny production is 9.56 ± 2.5%.

`CC1(C)Cc2c(C#N)c(SCCc3ccccc3)nc(N3CCOCC3)c2CO1` showed a progeny production of 18.8 ± 15%.

The compound `Cc1nc2ccc(Oc3ccccc3)cc2c2c1CCN2CCc1ccccc1` registered a progeny production of 11.3 ± 9.1%.

Compound `Cn1c2ccccc2c(=O)c2c(O)cccc21` gave a progeny production of 13.6 ± 7.8%.

Regarding `NCCCc1ccccc1C(=O)Nc1ncc([N+](=O)O)s1`, the progeny production was found to be 25.2 ± 31%.

`O=c1cc(OCc2ccccc2)ccn1Cc1ccccc1` displayed a progeny production of 13.9 ± 13%.

Consider `O[C@@](Cn1cnnn1)(c1ccc(F)cc1F)C(F)(F)c1ccc(-c2ccc(OCC(F)(F)F)cc2)cn1`, for which the progeny production turned out to be 11.8 ± 2.2%.

On to `O=C(O)c1ccc(-n2nc(-c3ccccc3O)nc2-c2ccccc2O)cc1`, for which the progeny production was found to be 16.7 ± 7.4%.

Compound `CN(C)CCCNC(=O)c1ccc(-c2cc(O)c3ncccc3c2)cc1` returned a progeny production of 10.5 ± 6.4%.

In the case of `O=C(NNC(=S)Nc1ccc(Cl)cc1)c1ccncc1`, the progeny production was 18.4 ± 12%.

As for `CC1=C(/C=C/C(C)=C/C=C/C(C)=C/C(=O)Nc2ccc(O)cc2)C(C)(C)CCC1`, the progeny production is 11.6 ± 9.7%.

As for `Cc1ccn2c(C(=O)NCc3ccccc3)c(C)nc2c1`, the progeny production is 13.1 ± 10%.

Take `C=C[C@]1(C)C[C@@H](OC(=O)CS[C@@H]2C[C@H]3CC[C@@H](C2)N3C)[C@]2(C)[C@H](C)CC[C@]3(CCC(=O)[C@H]32)[C@@H](C)[C@@H]1O`: the progeny production stood at 15.1 ± 6.1%.

`CCCCCCCCC(CP(=O)(O)C(C)N)C(=O)O` (stereo not given) showed a progeny production of 18.6 ± 11%.

Consider `CCOC(=O)Nc1cc(NC(C)CC(C)CN(CC)CC)c2nc(-c3ccccc3)c(-c3ccccc3)nc2n1` (stereo not given), for which the progeny production stood at 13.3 ± 9.8%.

`CN(C/C=C/C#CC(C)(C)C)Cc1cccc2ccccc12` yielded a progeny production of 17.7 ± 11%.

The compound `COC(=O)Nc1nc2cc(Sc3ccccc3)ccc2[nH]1` came in with a progeny production of 29.3 ± 18%.

On to `OB1OCc2cc(Cl)ccc21`, for which the progeny production worked out at 21.3 ± 17%.

On to `O=S(=O)(Nc1cccc2cccnc12)c1ccccc1`, for which the progeny production came to 12.9 ± 7.2%.
